The nature of assay [1]: viability loss with induced miR-34 in A549 – imaging, A549 dox-inducible miR-34, nuclei and caspase counts, primary screen (AID 1347080;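 active = compounds whose cell count with miR-34 switched on is under 0.7 times the count with it off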). The following applies: A549 miR-34 inducible, Hoechst nuclei count, 48 h.
Assay [2] can be described thus: growth inhibition of DIPG cells – cell-based, MIPE4.0 library, CellTiter-Glo luminescence, qHTS (AID 1347066; cut-off not given, nearly all actives have AC50 up to about 30 µM;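 also: cells exposed to compound for 48 hours before readout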). The following applies: SU-DIPG-VI viability, CellTiter-Glo ATP luminescence.
Assay [3] can be described thus: blockers of cellular phospholipid synthesis – cell-based, LOPAC library, screen 4, primary screen (AID 1347384; call rule not given here). The following applies: animal cells, phospholipid biosynthesis inhibition screen; at 10 µM.
Assay [4] in a line: MELAS cybrid and Rieske KO viability enhancers – cell-based, MELAS cybrids, Rieske KO mouse fibroblasts, CellTiter-Glo, primary screen (AID 1508586).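 Also: z relative to plate mean and SD of compound and empty wells.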 The following applies: low glucose. (In general: ATP-based viability assays read luminescence as a measure of living cells.)
The nature of assay [5]: JHH-DIPG-1 glioma cell viability, MIPE5.0 library, CellTiter-Glo luminescence, qHTS (AID 1347067; cut-off not given, nearly all actives have AC50 up to about 26 µM;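 also: cells exposed to compound for 48 hours before readout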). The following applies: JHH-DIPG-1 glioma viability, CellTiter-Glo ATP luminescence.
Assay [6] can be described thus: growth inhibition of DIPG cells – cell-based, MIPE5.0 library, qHTS (AID 1347068; cut-off not given, nearly all actives have IC50 up to about 30 µM). The following applies: SU-DIPG-XXV viability. On the technique in general: qHTS replaces the single test concentration by a dilution series.
Assay [7] in a line: chitosan synthesis blockers in C. neoformans – flow cytometry, Cibacron Brilliant Red staining (AID 1347148; call rule not given here;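 also: compound exposure lasted three days at 37 degrees C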). The following applies: Cryptococcus neoformans chitosan, stronger effect = lower value; at 10 µM unless noted. For orientation: Flow cytometry measures light scatter and fluorescence of single cells or particles in a stream.
[8] abbreviates: stronger effect = lower value, cell number ratio, induced over uninduced.
The mark [9] stands for this setting: measured here: relative caspase fold change +Dox/-Dox.
The mark [10] stands for this setting: measured here: total cells with miR-34 induction, stronger effect = lower value.
Setting [11] is: measured here: total cells without miR-34 induction.
The mark [12] stands for this setting: MELAS cybrid survival, CellTiter-Glo 48 h, stronger effect = higher value.
The mark [13] stands for this setting: Rieske KO mouse fibroblast survival, CellTiter-Glo 72 h.

Several values for one entry are separate records, joined by “and”; a condition that tells them apart may be missing. Identical values can stand only once. Inconclusive results are not listed. Activity calls are given as the source filed them.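 The calls were made as follows, unless noted: active = mean z-score across replicates of 1.96 or higher in either the MELAS or the Rieske mutant cell line; inactive = the rest.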

Turning to `CC(=O)OCC1=C(C(=O)O)N2C(=O)[C@@H](NC(=O)CSc3ccncc3)[C@H]2SC1`, the figures for the fold change in assay [1] (setting [8]) and in assay [1] (setting [9]) were 0.915 (inactive) and 4.65, respectively. Besides, the cell count in assay [1] (setting [10]) is 11600; in assay [1] (setting [11]) it was 12700.

As for `O=C(c1ccc(F)cc1)C1CCN(CCn2c(=O)[nH]c3ccccc3c2=O)CC1`, the compound was classed as inactive in assay [2] and in assay [3]. Further, the z-score was -0.256 (inactive) and 0.859 (inactive) and 1.46 (inactive) in assay [4] (setting [12]); 0.928 and -0.102 and 0.875 in assay [4] (setting [13]).

Take `Cc1cc(C(C)(C)C)c(O)c(C(C)(C)C)c1`: the fold change is 0.871 (inactive) in assay [1] (setting [8]) and 0.986 in assay [1] (setting [9]). Besides, the cell count is 10700 in assay [1] (setting [10]) and 12300 in assay [1] (setting [11]).

Take `CC(C)c1nc(CN(C)C(=O)N[C@H](C(=O)N[C@@H](Cc2ccccc2)C[C@H](O)[C@H](Cc2ccccc2)NC(=O)OCc2cncs2)C(C)C)cs1`: the compound was classed as inactive in assay [2]. In addition, the z-score in assay [4] (setting [12]) is -1.48 (inactive); in assay [4] (setting [13]), 0.534.

With `Cc1nc2n(c(=O)c1CCN1CCC(c3noc4cc(F)ccc34)CC1)CCCC2`, the compound was classed as inactive in assay [2]. The z-score in assay [4] (setting [12]) was 1.35 (inactive) and -1.13 (inactive) and -0.64 (inactive); in assay [4] (setting [13]), 0.0817 and 0.437 and -0.833.

For `CC(=O)NO`, the fold change in assay [1] (setting [8]) was 0.922 (inactive); in assay [1] (setting [9]), 0.946. In addition, the values for the cell count in assay [1] (setting [10]) and in assay [1] (setting [11]) were 11300 and 12300, respectively.

Turning to `CCOC(N)=O`, the fold change is 0.875 (inactive) in assay [1] (setting [8]) and 3.55 in assay [1] (setting [9]). Besides, the figures for the cell count in assay [1] (setting [10]) and in assay [1] (setting [11]) were 11200 and 12800, respectively.

On to `CNCCCCOc1ccccc1Cc1ccccc1`, for which the fold change in assay [1] (setting [8]) is 0.954 (inactive) and 0.995 (inactive); in assay [1] (setting [9]) it was 1.55 and 0.924. Further, the cell count was 7470 and 8010 in assay [1] (setting [10]); 7840 and 8050 in assay [1] (setting [11]).

In the case of `Cc1cc2nc3c(=O)[nH]c(=O)nc-3n(C[C@H](O)[C@H](O)[C@H](O)CO)c2cc1C`, the fold change in assay [1] (setting [8]) was 0.873 (inactive); in assay [1] (setting [9]), 1.61. The cell count in assay [1] (setting [10]) was found to be 7920; in assay [1] (setting [11]), 9080.

On to `COc1ccc(-c2cc(C(F)F)nn2-c2ccc(S(N)(=O)=O)cc2)cc1F`, for which the fold change in assay [1] (setting [8]) was 0.791 (inactive); in assay [1] (setting [9]), 2.48. The cell count in assay [1] (setting [10]) turned out to be 10300; in assay [1] (setting [11]) it was 13000.

With `CN1CCN2c3ccccc3Cc3ccccc3C2C1` (stereo not drawn), the compound was called inactive in assay [2] and in assay [3]. Besides, the z-score is -0.437 (inactive) and -0.163 (inactive) and -1.32 (inactive) in assay [4] (setting [12]); 0.688 and 0.138 and 0.514 in assay [4] (setting [13]).

As for `CC(C)NCC(O)COc1ccc(COCCOC(C)C)cc1` (stereo not drawn), the result in assay [2] and in assay [3] was inactive. In addition, the z-score was -0.423 (inactive) and -0.586 (inactive) in assay [4] (setting [12]); 0.385 and -0.329 in assay [4] (setting [13]).

For orientation: AC50 means the concentration giving half of the maximal activity seen. `COc1cc2nc(N3CCN(C(=O)C4COc5ccccc5O4)CC3)nc(N)c2cc1OC` (stereo not drawn): the AC50 in assay [2] was 23.5 µM (active). For the same compound, the compound was called inactive in assay [3]. For the same compound, the z-score in assay [4] (setting [12]) is -0.637 (inactive) and 1.46 and 0.739; in assay [4] (setting [13]), 1.03 and 2.18 and 2.11.

With `O=C1Nc2ccc(Cl)cc2[C@@](C#CC2CC2)(C(F)(F)F)O1`, in assay [5], the AC50 is 20.9 µM (active). In addition, the fold change is 0.73 (inactive) and 0.903 (inactive) in assay [1] (setting [8]); 1.52 and 0.886 in assay [1] (setting [9]). Moreover, the cell count was 6400 and 6960 in assay [1] (setting [10]); 8760 and 7710 in assay [1] (setting [11]). Besides, the z-score is 1.16 (inactive) and -1.54 (inactive) in assay [4] (setting [12]); 0.346 and 0.0528 in assay [4] (setting [13]).

For `COc1cc2nc(N3CCN(C(=O)C4CCCO4)CC3)nc(N)c2cc1OC` (stereo not drawn), the call in assay [2] was inactive. Further, the z-score was -0.37 (inactive) and 0.933 (inactive) and -0.482 (inactive) in assay [4] (setting [12]); 0.344 and 0.726 and -1.05 in assay [4] (setting [13]).

Consider `COc1cc(C(=O)NS(=O)(=O)c2ccccc2C)ccc1Cc1cn(C)c2ccc(NC(=O)OC3CCCC3)cc12`, for which the result in assay [5] and in assay [6] was inactive. Besides, the z-score was -0.216 (inactive) and 0.374 (inactive) and -0.157 (inactive) in assay [4] (setting [12]); 0.567 and -0.073 and 0.0854 in assay [4] (setting [13]).

Take `CCOC(=O)O[C@]1(C(=O)OCCl)CC[C@H]2[C@@H]3CCC4=CC(=O)C=C[C@]4(C)[C@H]3[C@@H](O)C[C@@]21C`: the call in assay [6] was inactive. The z-score is 0.475 (inactive) in assay [4] (setting [12]) and 0.287 in assay [4] (setting [13]).

For `Cc1cc(O)cc(C)c1Cl`, the fold change in assay [1] (setting [8]) is 0.933 (inactive); in assay [1] (setting [9]), 1.14. Further, the cell count in assay [1] (setting [10]) came to 10100; in assay [1] (setting [11]), 10800.

Turning to `CC(=O)OCC(COC(C)=O)OC(C)=O`, the fold change in assay [1] (setting [8]) is 0.85 (inactive); in assay [1] (setting [9]) it was 3.03. For the same compound, the cell count in assay [1] (setting [10]) came to 10700; in assay [1] (setting [11]) it was 12600.

Regarding `Cc1ncc([N+](=O)[O-])n1CCO`, the result in assay [2] was inactive. The z-score in assay [4] (setting [12]) was -0.252 (inactive) and -0.693 (inactive) and 0.0516 (inactive); in assay [4] (setting [13]), 0.34 and -0.0287 and -0.879.

Consider `CS(=O)(=O)Nc1ccc([N+](=O)[O-])cc1Oc1ccccc1`, for which the compound was classed as inactive in assay [6] and in assay [3]. Also, the fold fluorescence in assay [7] was 4.45 [at 162.2 µM] (inactive). The z-score was -0.305 (inactive) and 0.634 (inactive) and -0.303 (inactive) in assay [4] (setting [12]); 1.18 and 0.441 and -0.993 in assay [4] (setting [13]).

The values above are taken from PubChem BioAssay.
